Measured values reported in the supplement of paper PMC10849652.
Targets with a hit are over-represented here; the source holds about 7,900 in all. About 0.6% of all pairs of compound and target were hits.

These targets were tested with C1=CC=C(C=C1)C2=NC(=C(N2)C3=CC=NC=C3)C4=CC(=C(C=C4)Cl)O (assay: log2 fold change, soluble protein after heating vs DMSO (PISA); higher = thermal stabilisation; K562 cells, 10 uM, 30 min; active = over 0.2 and 3.5 SD of the protein, either way, in both replicates (recomputed)).
How it was run: (§1)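 Soluble protein was quantified by TMTpro 16plex LC-MS/MS after channel sums were equalised. It was obtained as the supernatant after 21,000xg for 90 min from pooled aliquots of K562 cells (2×10^6 cells/mL, 10 μM compound, 30 min) heated for 3 min across 48°C-58°C and extracted in PBS with 0.5% NP-40 at 4°C. Thermal stability values are relative to control samples and come from duplicates. They are given as log2 fold changes.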

Chain of UniProt P14618 (P14618 whole entry, looked up): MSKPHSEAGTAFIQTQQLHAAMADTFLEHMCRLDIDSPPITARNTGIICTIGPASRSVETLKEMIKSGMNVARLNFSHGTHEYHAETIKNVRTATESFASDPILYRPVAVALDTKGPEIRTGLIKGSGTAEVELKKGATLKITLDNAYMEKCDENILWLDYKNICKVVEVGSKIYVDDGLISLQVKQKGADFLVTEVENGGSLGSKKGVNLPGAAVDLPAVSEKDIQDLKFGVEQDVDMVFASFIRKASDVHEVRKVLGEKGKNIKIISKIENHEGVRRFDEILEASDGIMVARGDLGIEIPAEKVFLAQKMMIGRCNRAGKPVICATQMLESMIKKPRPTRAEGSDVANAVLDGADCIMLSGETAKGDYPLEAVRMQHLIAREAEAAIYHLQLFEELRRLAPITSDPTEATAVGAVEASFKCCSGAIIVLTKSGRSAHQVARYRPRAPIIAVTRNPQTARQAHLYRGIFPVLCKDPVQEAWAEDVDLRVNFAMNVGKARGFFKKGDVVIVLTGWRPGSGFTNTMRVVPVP
Chain of UniProt P07205 (P07205 whole entry, looked up): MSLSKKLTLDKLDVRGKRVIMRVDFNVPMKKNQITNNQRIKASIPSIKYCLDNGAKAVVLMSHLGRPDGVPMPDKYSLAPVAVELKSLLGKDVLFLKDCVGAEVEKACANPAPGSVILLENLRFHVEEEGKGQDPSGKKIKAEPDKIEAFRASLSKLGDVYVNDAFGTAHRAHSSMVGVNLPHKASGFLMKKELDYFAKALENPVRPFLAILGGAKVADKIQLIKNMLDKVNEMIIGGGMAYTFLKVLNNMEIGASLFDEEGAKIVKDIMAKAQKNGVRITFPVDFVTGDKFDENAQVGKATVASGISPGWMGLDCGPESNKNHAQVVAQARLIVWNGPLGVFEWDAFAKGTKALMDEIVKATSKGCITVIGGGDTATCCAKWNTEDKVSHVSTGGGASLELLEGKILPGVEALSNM
Chain of UniProt O94806 (O94806 whole entry, looked up): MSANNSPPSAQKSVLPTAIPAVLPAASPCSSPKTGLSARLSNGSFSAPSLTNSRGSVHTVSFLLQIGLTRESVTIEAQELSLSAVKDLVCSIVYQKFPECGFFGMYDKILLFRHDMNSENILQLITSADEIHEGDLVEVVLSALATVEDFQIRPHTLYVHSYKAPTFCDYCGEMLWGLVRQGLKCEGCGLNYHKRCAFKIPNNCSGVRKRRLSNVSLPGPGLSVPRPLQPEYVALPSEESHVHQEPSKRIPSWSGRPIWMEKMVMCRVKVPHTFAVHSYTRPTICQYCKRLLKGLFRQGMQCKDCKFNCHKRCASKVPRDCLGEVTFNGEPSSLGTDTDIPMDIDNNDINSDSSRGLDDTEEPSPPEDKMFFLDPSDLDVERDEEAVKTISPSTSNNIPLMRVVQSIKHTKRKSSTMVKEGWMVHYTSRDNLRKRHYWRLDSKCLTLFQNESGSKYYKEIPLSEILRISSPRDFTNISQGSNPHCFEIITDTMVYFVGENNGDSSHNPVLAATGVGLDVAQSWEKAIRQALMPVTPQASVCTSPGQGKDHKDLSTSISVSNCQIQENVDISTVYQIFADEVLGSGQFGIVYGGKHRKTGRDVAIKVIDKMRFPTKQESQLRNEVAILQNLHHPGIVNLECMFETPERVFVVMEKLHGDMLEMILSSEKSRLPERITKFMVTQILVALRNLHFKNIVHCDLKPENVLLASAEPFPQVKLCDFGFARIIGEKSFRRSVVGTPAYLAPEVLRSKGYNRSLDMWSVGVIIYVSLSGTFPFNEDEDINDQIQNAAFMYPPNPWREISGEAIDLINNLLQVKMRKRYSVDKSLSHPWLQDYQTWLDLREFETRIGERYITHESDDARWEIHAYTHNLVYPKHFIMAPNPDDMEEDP
Chain of UniProt Q7Z3K3 (Q7Z3K3 whole entry, looked up): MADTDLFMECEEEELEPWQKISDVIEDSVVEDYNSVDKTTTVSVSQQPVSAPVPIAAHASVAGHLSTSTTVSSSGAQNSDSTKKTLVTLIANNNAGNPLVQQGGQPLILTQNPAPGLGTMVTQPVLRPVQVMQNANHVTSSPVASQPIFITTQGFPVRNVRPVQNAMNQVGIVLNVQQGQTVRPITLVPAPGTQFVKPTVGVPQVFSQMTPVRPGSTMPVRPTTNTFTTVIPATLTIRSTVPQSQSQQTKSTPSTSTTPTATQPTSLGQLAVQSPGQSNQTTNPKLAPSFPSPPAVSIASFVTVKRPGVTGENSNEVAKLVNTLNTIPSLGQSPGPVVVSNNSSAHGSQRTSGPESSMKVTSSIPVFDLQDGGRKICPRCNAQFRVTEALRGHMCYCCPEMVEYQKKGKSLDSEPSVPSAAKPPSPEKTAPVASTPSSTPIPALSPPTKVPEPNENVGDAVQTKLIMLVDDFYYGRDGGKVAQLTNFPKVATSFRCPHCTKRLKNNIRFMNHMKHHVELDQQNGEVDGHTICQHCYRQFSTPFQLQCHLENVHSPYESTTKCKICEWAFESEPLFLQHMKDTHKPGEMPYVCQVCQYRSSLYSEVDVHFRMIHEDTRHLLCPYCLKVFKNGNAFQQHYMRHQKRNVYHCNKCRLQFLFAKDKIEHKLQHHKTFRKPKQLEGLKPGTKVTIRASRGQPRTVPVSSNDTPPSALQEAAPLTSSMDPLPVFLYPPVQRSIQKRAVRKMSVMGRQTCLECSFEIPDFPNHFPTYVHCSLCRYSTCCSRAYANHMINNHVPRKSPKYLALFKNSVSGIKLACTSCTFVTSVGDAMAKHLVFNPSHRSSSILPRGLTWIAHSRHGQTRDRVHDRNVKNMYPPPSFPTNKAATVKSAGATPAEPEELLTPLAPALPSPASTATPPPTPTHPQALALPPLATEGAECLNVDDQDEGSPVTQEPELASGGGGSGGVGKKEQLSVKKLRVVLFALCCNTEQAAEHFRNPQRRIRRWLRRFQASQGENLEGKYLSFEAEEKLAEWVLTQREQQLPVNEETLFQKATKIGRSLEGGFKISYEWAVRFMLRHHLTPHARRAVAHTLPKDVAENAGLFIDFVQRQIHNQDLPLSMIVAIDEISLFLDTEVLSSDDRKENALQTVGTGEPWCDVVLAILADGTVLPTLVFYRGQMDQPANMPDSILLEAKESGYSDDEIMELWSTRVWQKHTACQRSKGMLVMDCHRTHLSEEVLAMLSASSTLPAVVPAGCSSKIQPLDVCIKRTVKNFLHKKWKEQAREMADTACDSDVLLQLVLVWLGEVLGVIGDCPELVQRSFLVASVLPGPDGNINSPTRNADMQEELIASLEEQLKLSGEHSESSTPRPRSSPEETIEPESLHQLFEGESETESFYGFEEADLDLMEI
Chain of UniProt P41247 (P41247 whole entry, looked up): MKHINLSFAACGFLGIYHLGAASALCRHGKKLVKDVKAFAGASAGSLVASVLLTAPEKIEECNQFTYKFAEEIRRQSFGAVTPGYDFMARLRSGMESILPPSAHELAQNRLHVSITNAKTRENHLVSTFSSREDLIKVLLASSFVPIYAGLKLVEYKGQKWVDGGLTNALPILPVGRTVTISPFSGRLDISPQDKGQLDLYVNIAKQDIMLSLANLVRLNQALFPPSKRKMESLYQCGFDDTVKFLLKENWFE
Chain of UniProt Q14289 (Q14289 whole entry, looked up): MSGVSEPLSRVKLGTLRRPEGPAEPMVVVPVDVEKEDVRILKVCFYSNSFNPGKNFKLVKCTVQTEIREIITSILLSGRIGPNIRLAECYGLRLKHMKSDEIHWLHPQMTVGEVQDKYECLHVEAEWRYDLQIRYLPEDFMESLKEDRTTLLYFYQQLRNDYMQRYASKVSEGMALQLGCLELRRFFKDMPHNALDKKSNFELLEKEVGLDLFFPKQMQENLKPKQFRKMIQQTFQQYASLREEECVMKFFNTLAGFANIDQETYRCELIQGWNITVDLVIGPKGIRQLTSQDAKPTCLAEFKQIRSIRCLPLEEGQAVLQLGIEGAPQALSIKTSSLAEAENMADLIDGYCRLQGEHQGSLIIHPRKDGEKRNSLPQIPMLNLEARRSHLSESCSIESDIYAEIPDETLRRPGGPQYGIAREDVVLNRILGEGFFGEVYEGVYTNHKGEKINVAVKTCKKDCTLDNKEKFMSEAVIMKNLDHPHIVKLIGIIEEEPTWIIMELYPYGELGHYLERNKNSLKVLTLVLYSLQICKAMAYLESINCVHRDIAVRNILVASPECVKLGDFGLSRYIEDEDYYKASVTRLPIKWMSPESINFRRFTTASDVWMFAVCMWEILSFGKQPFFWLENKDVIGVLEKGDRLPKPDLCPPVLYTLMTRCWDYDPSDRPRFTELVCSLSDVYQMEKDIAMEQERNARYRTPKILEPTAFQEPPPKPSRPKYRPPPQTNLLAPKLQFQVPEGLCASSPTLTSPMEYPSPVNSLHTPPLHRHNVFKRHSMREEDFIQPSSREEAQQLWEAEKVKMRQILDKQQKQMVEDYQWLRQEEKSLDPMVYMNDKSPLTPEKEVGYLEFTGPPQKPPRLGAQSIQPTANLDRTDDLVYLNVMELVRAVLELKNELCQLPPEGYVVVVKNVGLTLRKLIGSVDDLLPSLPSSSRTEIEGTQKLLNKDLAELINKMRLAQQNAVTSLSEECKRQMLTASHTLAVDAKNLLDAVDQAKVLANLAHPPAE
Chain of UniProt Q8TCG2 (Q8TCG2 whole entry, looked up): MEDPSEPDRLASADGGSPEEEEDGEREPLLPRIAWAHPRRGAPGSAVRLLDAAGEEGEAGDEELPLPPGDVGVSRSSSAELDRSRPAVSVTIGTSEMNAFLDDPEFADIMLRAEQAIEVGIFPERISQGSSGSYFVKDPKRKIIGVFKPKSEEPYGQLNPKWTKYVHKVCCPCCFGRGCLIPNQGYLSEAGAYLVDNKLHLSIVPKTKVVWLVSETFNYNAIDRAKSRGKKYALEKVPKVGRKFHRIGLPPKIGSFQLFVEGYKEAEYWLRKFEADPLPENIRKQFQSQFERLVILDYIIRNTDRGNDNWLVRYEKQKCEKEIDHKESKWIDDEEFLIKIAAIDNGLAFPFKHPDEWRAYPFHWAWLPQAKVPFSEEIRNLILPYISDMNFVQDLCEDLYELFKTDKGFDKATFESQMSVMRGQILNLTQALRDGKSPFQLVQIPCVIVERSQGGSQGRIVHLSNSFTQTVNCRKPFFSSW

log2 fold change, inactive:
PSMA3 (UniProt G3V4X5) 0.348, PPP1R12C (UniProt Q9BZL4) 0.037, PI4K2B (UniProt Q8TCG2) -0.019, PCF11 (UniProt O94913) -0.191, POLB (UniProt P06746) 0, PRKD3 (UniProt O94806) 0.055, PHRF1 (UniProt Q9P1Y6) 0.073, PTK2B (UniProt Q14289) 0.008, PSD3 (UniProt Q9NYI0) -0.001, PCID2 (UniProt Q5JVF3) -0.005, PMS2CL (UniProt Q68D20) -0.023, POGZ (UniProt Q7Z3K3) 0.023, PSMA3 (UniProt H0YJ03) -0.065, PIAS4 (UniProt Q8N2W9) -0.214, PTEN isoform 2 (UniProt P60484) 0.178, PPP2R5C isoform 2 (UniProt Q13362) -0.039, PKM isoform 2 (UniProt P14618) -0.048, PGK2 (UniProt P07205) -0.057, PNPLA4 (UniProt P41247) -0.084, PEX5 isoform 4 (UniProt P50542) 0.016, PLCXD1 (UniProt Q9NUJ7) -0.012, PCBP2 (UniProt F8VZX2) -0.008, PUF60 isoform 2 (UniProt Q9UHX1) 0.05

These targets were tested with C1=CC=C2C(=C1)C3=NNC4=CC=CC(=C43)C2=O in the same assay as above.
How it was run: as §1

log2 fold change, inactive:
PI4K2B (UniProt Q8TCG2) -0.007, PCF11 (UniProt O94913) 0.083, PRKD3 (UniProt O94806) -0.507, PUM1 (UniProt Q14671) 0.051, PTK2B (UniProt Q14289) -0.066, PSD3 (UniProt Q9NYI0) 0.018, POGZ (UniProt Q7Z3K3) 0.082, PSMA3 (UniProt H0YJ03) -0.006, PKM isoform 2 (UniProt P14618) 0.04, PGK2 (UniProt P07205) -0.012, PNPLA4 (UniProt P41247) 0.059, PEX5 isoform 4 (UniProt P50542) -0.082, PRR14L (UniProt Q5THK1) -0.091, PPP2R5B (UniProt Q15173) 0.124, PUF60 isoform 2 (UniProt Q9UHX1) 0.046
